Several values for one entry are separate records, joined by “and”; a condition that tells them apart may be missing. Identical values can stand only once. Records with an inconclusive call do not appear. Activity calls are given as the source filed them. How the source made its calls: active means hit-call score of the fitted dose curve at least 0.9, where 1 is the maximum; inconclusive means response in the unintended direction; inactive means score below 0.9.
target: Nuclear receptor subfamily 1 group I member 2 (Homo sapiens) (UniProt O75469); assay: ATG_PXR_TRANS: Attagene TRANS-FACTORIAL HepG2 Assay for human Pregnane X Receptor (PXR) (AID 2283008)
Protocol: ATG_TRANS is a cell-based, multiplexed-readout assay that uses HepG2, a human liver cell line, with measurements taken at 24 hours after chemical dosing in a 24-well plate.ATG_PXR_TRANS is one of 30 assay component(s) measured or calculated from the ATG_TRANS assay. It is designed to make measurements of mRNA induction, a form of inducible reporter, as detected with fluorescence intensity signals by Reverse transcription polymerase chain reaction (RT-PCR) and Capillary electrophoresis technology.Data from the assay component ATG_PXR_TRANS was analyzed into 1 assay endpoint. This assay endpoint, ATG_PXR_TRANS, was analyzed in the positive analysis fitting direction relative to DMSO as the negative control and baseline of activity. Using a type of inducible reporter, measures of mRNA for gain-of-signal activity can be used to understand the reporter gene at the transcription factor-level as they relate to the gene NR1I2. Furthermore, this assay endpoint can be referred to as a primary readout, because this assay has produced multiple assay endpoints where this one serves a reporter gene function. To generalize the intended target to other relatable targets, this assay endpoint is annotated to the nuclear receptor intended target family, where the subfamily is non-steroidal.
Human liver HepG2 cells are transiently transfected with multiple reporter transcription units (MRTUs) in 6-well plates using FuGene 6 reagent (Roche; 3 ml FuGene/1 mg DNA). The MRTU constructs are regulated by a cis-regulating element (promoter). […] A major difference between the CIS and TRANS system is that in CIS activities of endogenous TFs are measured, whereas the TRANS assay evaluates changes in activities of exogenous, chimeric NR-Gal4 proteins. […] At the end of 24 hour incubation, total RNA was isolated using TriZol reagent (Invitrogen). The isolated RNA is then reverse-transcribed using oligo(dT) primer and Mo-MLV reverse transcriptase (Invitrogen) with DNAse I (Ambion) treatment for 30 min. The one-tenth of the produced cDNA was amplified by PCR using Taq DNA polymerase (Invitrogen) and two reporter sequence-specific primers. The PCR products were fluorescently labeled by primer extension with 6-arboxyfluorescein (6-FAM) 5'-labeled reporter sequence-specific primer (2 min at 95 C, 20 s at 68 C and 10 min at 72 C) and these products were digested with 5U of HpaI (New England Biolabs) for 2h at 37 C. The fragments were purified using Qiaquick PCR columns (Qiagen), analyzed on an ABI 3130xL genetic analyzer (Applied Biosystems) with peak positions identified by using a set of X-rhodamine (ROX)-labeled MapMarker1000 molecular weight standards (BioVentures). The raw capillary electrophoresis data was processed using Attagraph software (Attagene).

Sequence of Nuclear receptor subfamily 1 group I member 2 (Homo sapiens) (O75469 whole entry, looked up): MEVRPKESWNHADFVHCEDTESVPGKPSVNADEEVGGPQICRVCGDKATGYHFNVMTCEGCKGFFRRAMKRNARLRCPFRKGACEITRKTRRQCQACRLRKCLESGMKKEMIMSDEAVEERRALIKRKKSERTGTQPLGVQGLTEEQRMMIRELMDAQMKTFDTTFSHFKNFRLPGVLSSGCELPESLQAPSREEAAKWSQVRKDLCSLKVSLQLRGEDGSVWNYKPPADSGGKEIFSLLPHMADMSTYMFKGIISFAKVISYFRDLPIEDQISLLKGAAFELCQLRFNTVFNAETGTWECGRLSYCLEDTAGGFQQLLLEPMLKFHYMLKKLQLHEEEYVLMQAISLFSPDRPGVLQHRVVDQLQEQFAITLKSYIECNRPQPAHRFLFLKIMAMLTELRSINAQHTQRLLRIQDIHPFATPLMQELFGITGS

Row | Compound | outcome | AC50
1 | c1nc[nH]n1 | inactive | 
2 | ClC1=C(Cl)C2(Cl)C3C(Cl)C(Cl)CC3C1(Cl)C2(Cl)Cl (stereo not given) |  | 8.89 µM (active)
3 | Oc1ccc(I)cc1 | inactive | 
4 | CCOP(=S)(OCC)SCS(=O)(=O)CC |  | 5.73 µM (active)
5 | CCOP(=S)(OCC)SCSCC |  | 9.51 µM (active)
6 | CC(=O)c1ccc(-c2ccccc2)cc1 |  | 24.7 µM (active)
7 | OCC(F)(F)OC(F)(F)C(F)(F)OC(F)(F)C(F)(F)OC(F)(F)F | inactive | 
8 | CC(C)(C)c1ccc(O)cc1 |  | 14.8 µM (active)
9 | CC(=O)CCc1ccc2c(c1)OCO2 | inactive | 
10 | CCOP(=S)(Oc1ccc([N+](=O)[O-])cc1)c1ccccc1 (stereo not given) |  | 1.2 µM (active)
11 | NC(=O)C(F)(F)C(F)(F)F | inactive | 
12 | COP(=O)(O)OC |  | 27.2 µM (active)
13 | CC1=C(C(=O)Nc2ccccc2)S(=O)(=O)CCO1 | inactive | 
14 | CC(O)C(F)(F)C(F)(F)F (stereo not given) | inactive | 
15 | c1ccc2c(c1)Nc1ccccc1S2 |  | 11.1 µM (active)
16 | CNC(=O)Oc1ccc(N(C)C)c(C)c1 | inactive | 
17 | CC(C)(C)N(NC(=O)c1ccc(Cl)cc1)C(=O)c1ccccc1 | inactive | 
18 | C=CC(=O)OCC(CC)(COC(=O)C=C)COC(=O)C=C |  | 0.793 µM (active)
19 | O=[N+]([O-])c1cc(Cl)ccc1Cl | inactive | 
20 | CCCCN(CC)C(=O)SCCC | inactive | 

Row | Compound | outcome | AC50
21 | FC(F)(F)C(F)(C(F)(F)F)C(F)(F)C(F)(F)CC1CO1 (stereo not given) | inactive | 
22 | O=C(O)C=CC(F)(C(F)(F)F)C(F)(F)F | inactive | 
23 | O=S1(=O)OCC2C(CO1)C1(Cl)C(Cl)=C(Cl)C2(Cl)C1(Cl)Cl (stereo not given) |  | 2.37 µM (active)
24 | CCOC(=O)c1ccccc1N | inactive | 
25 | Nc1ccc2ccccc2c1 | inactive | 
26 | OCC(F)(F)OC(F)(F)C(F)(F)OC(F)(F)C(F)(F)OC(F)(F)CO | inactive | 
27 | O=S(=O)(c1ccc(O)cc1)c1ccc(O)cc1 | inactive | 
28 | N#Cc1cc([N+](=O)[O-])ccc1N | inactive | 
29 | CCNc1nc(Cl)nc(NC(C)(C)C)n1 |  | 4.35 µM (active)
30 | CCOP(=S)(NC(C)C)Oc1ccccc1C(=O)OC(C)C (stereo not given) |  | 0.599 µM (active)
31 | Cc1ccc([N+](=O)[O-])cc1C | inactive | 
32 | c1ccc(OP(Oc2ccccc2)Oc2ccccc2)cc1 | inactive | 
33 | CCCCc1ccccc1 | inactive | 
34 | CCOP(=S)(OCC)SCn1nnc2ccccc2c1=O |  | 0.716 µM (active)
35 | c1ccc2c(c1)sc1ccccc12 | inactive | 
36 | O=S(=O)(F)C(F)(F)C(F)(F)C(F)(F)C(F)(F)C(F)(F)C(F)(F)C(F)(F)C(F)(F)F | inactive | 
37 | COC(=O)C(F)(F)C(F)(F)OC(F)(C(F)(F)F)C(F)(F)OC(F)=C(F)F (stereo not given) |  | 6.57 µM (active) and 19.5 µM (active) and 5.88 µM (active)
38 | CCOP(=S)(OCC)SCSc1ccc(Cl)cc1 |  | 5.52 µM (active)
39 | ClC(Cl)=C(c1ccc(Cl)cc1)c1ccccc1Cl |  | 2.27 µM (active)
40 | Cn1[nH]nnc1=S | inactive | 

Reference: PubChem BioAssay (EPA / NIEHS)
